The source of these data is PubChem BioAssay (NCATS).

Inconclusive results are not listed. Unmarked numbers belong to inactive results. The source made the active and inactive calls. Calls come from the whole dose curve; as a rule, active = well fitted cell-killing curve with a large enough effect; inconclusive = small, poorly fitted or top-dose-only effect, or effect the other way; inactive = no such curve, though single readings can be large or run the other way.
Potency is the fitted concentration of half-maximal effect.

The nature of the assay: Viability qHTS for spleen associated tyrosine kinase inhibitor (SYKi) drug resistant MV4-11 cells (AID 1963824). Note: nearly all actives have a fitted effect of over 35% in size. The settings on record: SYKi-resistant MV4-11 viability, CellTiter-Glo, 72 h; series mostly up to 45 µM; viability, % of control: at the top concentration. The essentials: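 CellTiter-Glo luminescence, read 10 min after reagent addition, reports viability after a 72 hr compound exposure. Cells are an MV4-11 line made resistant to SYK inhibition, seeded at 500 per well onto compound-containing plates.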
For the compound `CC(CCC1(O)OC2CC3C4CCC5CC(O[C@@H]6O[C@H](CO)[C@@H](O)[C@H](O)[C@H]6O[C@@H]6OC[C@@H](O)[C@H](O)[C@H]6O)C(O)CC5(C)C4CCC3(C)C2C1C)CO[C@@H]1O[C@H](CO)[C@@H](O)[C@H](O)[C@H]1O` (stereo not given in full), the viability, % of control is 86.8% [at 9.25 µM].
For `CC1=C2CC(=O)C(C)CC/C=C(\C)CC2(O)OC1=O` (stereo not given), the “viability, % of control” value was 97.5%.
On to `Clc1ccc2ncc(-c3cccc(NC4CCNC4)n3)n2c1` (stereo not given), for which the Potency is 0.0103 µM (active).
On the same count and under the same terms, with `C/C=C(\C)C(=O)O[C@H]1C=CC(=O)O[C@H]1/C=C/[C@@H](O)[C@H](C)O` the figure was 3.66 µM (active); with `COc1cc(O)c2c(c1)/C=C/C[C@H](O)[C@H](O)C(=O)/C=C\C[C@H](C)OC2=O`, 0.259 µM (active).
Regarding `C=C1C[C@@]23CCC4[C@@](C)(CCC[C@@]4(C)C(=O)OC)C2CC[C@@H]1C3` (stereo not given in full), the Potency was 6.4 µM (active).
Same read-out and setting: under `O=C(Nc1ccc(-n2nc(C(F)(F)F)cc2C(F)(F)F)cc1)c1ccncc1F` stands 10.3 µM (active); under `CC(=O)O[C@@](C)(C(=O)/C=C/C(C)(C)O)[C@H]1[C@H](O)C[C@@]2(C)[C@@H]3CC=C4[C@@H](C=C(O)C(=O)C4(C)C)[C@]3(C)C(=O)C[C@]12C`, 0.252 µM (active); under `Cc1nc(Nc2n[nH]c3c2CN(C(=O)NC(CN(C)C)c2ccccc2)C3(C)C)c2sccc2n1` (stereo not given), 0.0164 µM (active).
On to `COc1ccc2c(c1O)OC(C)(C)c1c-2ccc2c1C(=O)N(c1ccc(C(=O)c3ccccc3)cc1)C2=O`, for which the “viability, % of control” value was 76.1%.
Regarding `Cc1cc(-c2cnc(N)c3c(-c4ccc5scnc5c4)csc23)n(C)n1`, the Potency was 2.59 µM (active).
Consider `Cn1cc(CCn2cnc(-c3cnn(C)c3)c2-c2ccc(C#N)cc2)cn1`, for which the “viability, % of control” value was 102%.
Turning to `C[C@@H]1O[C@@H](O[C@H]2[C@H](O)[C@@H](O[C@@H]3O[C@H](CO)[C@@H](O)[C@H](O[C@@H]4O[C@H](CO)[C@@H](O)[C@H](O)[C@H]4O)[C@H]3O)[C@H](O[C@H]3CC[C@@]4(C)C(=CC[C@@H]5C4CC[C@@]4(C)C5C[C@@H]5OC6(CC[C@@](C)(CO[C@@H]7O[C@H](CO)[C@@H](O)[C@H](O)[C@H]7O)O6)[C@@H](C)[C@@H]54)C3)O[C@@H]2CO)[C@H](O)[C@H](O)[C@H]1O` (stereo not given in full), the viability, % of control is 94.3% [at 9.25 µM].
Still for that read-out and setting: with `N[C@H]1Cc2ccccc2N(O)C1=O` the figure was 71.7%.
Take `CCN(CC)CCOCCOC(=O)C(CC)(CC)c1ccccc1`: the Potency was 23.1 µM (active).
Same read-out and setting: with `CN(C)c1ccc2c(c1)OC(N)=C(C#N)C2c1cccc(C(F)(F)F)c1` (stereo not given) the figure was 0.184 µM (active).
On to `C[C@@H]1CC[C@]2(C(=O)O[C@@H]3O[C@H](CO[C@@H]4O[C@H](CO)[C@@H](O)[C@H](O)[C@H]4O)[C@@H](O)[C@H](O)[C@H]3O)CC[C@]3(C)C(=CCC4[C@@]5(C)CC[C@H](O)[C@](C)(C(=O)O)C5CC[C@]43C)[C@@H]2[C@]1(C)O` (stereo not given in full), for which the viability, % of control is 98.7% [at 9.25 µM].
Same read-out and setting: under `C[C@@H]1O[C@@H](O[C@H]2[C@H](OC(=O)[C@]34CCC(C)(C)C[C@H]3C3=CCC5[C@@]6(C)C[C@H](O)[C@H](O[C@@H]7O[C@H](CO)[C@@H](O)[C@H](O)[C@H]7O)[C@@](C)(CO)C6[C@H](O)C[C@@]5(C)[C@]3(C)C[C@H]4O)OC[C@H](O)[C@@H]2O)[C@H](O)[C@H](O)[C@H]1O[C@@H]1OC[C@@H](O)[C@H](O[C@H]2OC[C@](O)(CO)[C@H]2O)[C@H]1O` (stereo not given in full) stands 104% [at 9.25 µM].
The same measure, in the same setting: with `COc1cccc(NCCC2(c3ccccc3)CC(C)(C)OC(C)(C)C2)c1` the figure was 102%.
Still for that read-out and setting: with `COC(=O)c1ccnc(-c2cc(C(=O)NCCc3ccccc3)ccn2)c1` the figure was 14.7%.
Regarding `CCC[C@@H]1O[C@@H]2C[C@H]3[C@@H]4CCC5=CC(=O)C=C[C@]5(C)[C@H]4[C@@H](O)C[C@]3(C)[C@]2(C(=O)CO)O1`, the Potency was 8.2 µM (active).
Still for that read-out and setting: with `CC(=O)N1CCN([C@H]2CCN(C(=O)N(C)[C@H](C)c3cc(C(F)(F)F)cc(C(F)(F)F)c3)[C@@H](c3ccc(F)cc3C)C2)CC1` the figure was 8.2 µM (active).
For `COc1ccc([C@H]2CNC(=O)C2)cc1OC1CCCC1`, the “viability, % of control” value was 96.2%.
As for `CC(=O)N1c2ccc(-c3ccc(C(=O)O)cc3)cc2C(Nc2ccc(Cl)cc2)CC1C` (stereo not given), the Potency is 0.0461 µM (active).
`CC(=O)OC[C@@]12C(=O)C[C@@H](C)[C@]3(C[C@@H](c4ccoc4)OC3=O)[C@H]1CC[C@H](OC(C)=O)[C@]21CO1`: the “viability, % of control” value was 87.9% [at 17.3 µM].
